The values below come from PubChem BioAssay (NCI).

The panel holds about 83,000 compounds, 20% with a hit somewhere; the sample as a whole holds those more often.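 How to read the values: 0–100, growth inhibition (40 = 60% inhibited); 0, no net growth; -100 to 0, cell death (-40 = 40% of starting cells died; -100 = all dead).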 Active and inactive are the calls of the source.

The subject of the test is UO-31 renal. Kind of test: NCI-60 one-dose screen, 48 h (100 = growth as untreated, 0 = no growth, -100 = all killed). Particulars: 10 µM unless noted. On the procedure: Growth inhibition of the UO-31 human tumor cell line is measured as a screen for anti-cancer activity. Cells are grown in 96 well plates and exposed to the test compound for 48 hours. Compounds are tested at a single concentration, which is 10^-5 M for most compounds. The reported endpoint is percent growth (GI% or GIPRCNT), where numbers from 0 - 100% represent growth inhibition, and numbers from -100% - 0 represent cell death. For example, a value of 40 represents 60% growth inhibition. A value of 0 means no net growth occurred over the course of the experiment. A value of -40 indicates 40% of cells at the beginning of the experiment died by the end of the experiment. A value of -100 means all cells are dead at the end of the experiment.
NCI-60 Human Tumor Cell Lines Screen was performed using the standard one-dose NCI protocol, which is described in more detail at https://dtp.cancer.gov/discovery_development/nci-60/default.htm.
Compounds with GIPRCNT values below 10 were considered active. Activity score was based on GIPRCNT using the following formula: […]
Score is 0 for GIPRCNT values of 100 or above, 50 for GIPRCNT values of 0, and 100 for GIPRCNT values of -100.
As to `C[C@H]1[C@H](C)CC[C@]2(C(=O)OCCCC[P+](c3ccccc3)(c3ccccc3)c3ccccc3)CC[C@]3(C)C(=CC[C@@H]4[C@@]5(C)CC[C@H](OC(=O)C(Cl)Cl)C(C)(C)[C@@H]5CC[C@]43C)[C@H]12`, the growth was -93.9% (active).

For the compound `NC(=O)c1ccc2nc3c(n2c1)C(=O)C(=O)c1ccccc1-3`, the growth is -99.7% (active).

`O=S(=O)(Nc1nccs1)c1ccc(Nc2nc(-c3ccncc3)cs2)cc1`: the growth is 101% (inactive).

Turning to `Nc1ccc(C2=NN(C(=O)c3cc(-c4ccc(Cl)cc4)nc4ccccc34)C(c3ccc(Cl)cc3)C2)cc1` (stereo not given), the growth is 47.6% (inactive).

For `O=c1c2ccccc2oc2ccc(OCCCCCN3CCCCCC3)cc12`, the growth was 68.1% (inactive).

Consider `Cc1nccc2c3ccc(OCc4cn(-c5ccc(Br)cc5)nn4)cc3n(CC(C)C)c12`, for which the growth was 38.4% (inactive).

Regarding `CCc1ccc(OCc2ccccc2C(=O)Nc2ccc3nc(C)cc(N)c3c2)cc1`, the growth was -98.5% (active).

As to `CC(=O)OCC1OC(OC2C(COC(C)=O)OC(OCCC[S-])C(OC(C)=O)C2OC(C)=O)C(OC(C)=O)C(OC(C)=O)C1OC(C)=O.[Au+].c1ccc(CN2[CH-]N(Cc3ccccc3)C(c3ccccc3)=C2c2ccccc2)cc1` (stereo not given), the growth was 9.47% (active).

In the case of `Cc1cc(Cl)cc(CN(Cc2ccccc2)Cc2c(O)ccc3ccccc23)c1O`, the growth was 62.2% (inactive).

With `CC(=O)c1ccc(NC(=O)CSc2nnc(-c3cc(-c4ccc(C)cc4)nc4ccccc34)o2)cc1`, the growth is 11.5% (inactive).

Consider `O=C1Nc2ccc(Cl)cc2/C1=N/c1nc(-c2ccc(Cl)cc2)cs1`, for which the growth was 24.6% (inactive).

Take `C#Cc1ccccc1NC(=O)c1sc2nc3c(cc2c1N)CCCCCC3`: the growth was 50.1% (inactive).

For `COc1cc(C2=NN(c3ccccc3)C(c3cccc(Nc4ccnc5cc(C(F)(F)F)ccc45)c3)C2)cc(OC)c1OC` (stereo not given), the growth was 61.4% (inactive).

With `C#C[C@@]1(O)[C@@H](CO)O[C@@H](n2cc(-c3ccco3)c3c(N)ncnc32)[C@@H]1O`, the growth was 36.5% (inactive).

For the compound `COC(=O)c1nc(-c2ccccc2)oc1S(=O)(=O)n1nc(-c2ccccc2)cc1N`, the growth was 65.6% (inactive).

For `CCCCn1c(=O)c(/C=C/C(=O)/C=C/c2cc3ccccc3n(CCCC)c2=O)cc2ccccc21`, the growth was -95.1% (active).

As for `Cc1ccccc1NC(=O)c1sc2nc(C)c(C(C)O)cc2c1N` (stereo not given), the growth was 69.6% (inactive).

For the compound `COC(=O)/C=C/c1cc(OC(C)=O)c2c(c1)C(C(=O)OC)C(c1ccc(OC(C)=O)c(OC(C)=O)c1)O2` (stereo not given), the growth was 35.2% (inactive).

Consider `COc1ccc2nc(-c3ccc(Cl)cc3)cc(C(=O)N3N=C(c4ccc(N)cc4)CC3c3ccccc3)c2c1` (stereo not given), for which the growth was 45.5% (inactive).

Consider `COc1ccc(-c2nnc(N3CCN(C(=O)CN4CCN(c5ccccc5)CC4)CC3)nc2-c2ccc(OC)cc2)cc1`, for which the growth was 26.9% (inactive).

For the compound `O=C(Nc1cc(=O)[nH]c(=O)[nH]1)C(Cl)Cl`, the growth is 88.8% (inactive).

For `O=C(N/N=C/C[C@@H]1[C@@H](/C=C/[C@@H](O)COc2cccc(Cl)c2)[C@H](O)C[C@@H]1O)c1ccncc1`, the growth is 89.5% (inactive).

On to `C=C1C(=O)O[C@H]2[C@H]1CC/C(COC(=O)c1c[nH]c3ccccc13)=C\CC[C@@]1(C)O[C@@H]21`, for which the growth is -97.6% (active).

As for `CCSc1nc(Cl)c(C#N)c(-c2ccc(F)cc2)n1`, the growth is 85.8% (inactive).

With `CC(C)NS(=O)(=O)c1cccc(-c2ccc3c(=O)n(CCCN)c4c(c3c2)C(=O)c2ccccc2-4)c1`, the growth was 93.2% (inactive).

On to `N#CC(C#N)=C1NC(c2ccccc2)=C(c2ccccc2)C(c2ccccc2Cl)=C1C#N`, for which the growth is 96.8% (inactive).

For `O=C1NN(c2ccccc2)C(c2ccc(Cl)cc2)N2CCC[C@H]12` (stereo not given in full), the growth was 85.3% (inactive).

Consider `CC(=O)c1cnc(-c2ccccc2)nc1CBr`, for which the growth is 44.7% (inactive).

On to `NC[C@@H]1CCN(c2cc3c(cc2F)c(=O)n(N)c(=O)n3Cc2ccc(-c3ccccc3)cc2)C1`, for which the growth is 69.7% (inactive).

As to `Cc1ccc(-c2nc(C#N)c(S(=O)(=O)N(C)CCO)o2)cc1`, the growth is 78.4% (inactive).

Turning to `C=C(C)[C@@H]1CC[C@]2(C(=O)N3CCN(C)CC3)CC[C@]3(C)[C@H](CC[C@@H]4[C@@]5(C)C/C(=C/c6ccco6)C(=O)C(C)(C)[C@@H]5CC[C@]43C)[C@@H]12`, the growth is 60.5% (inactive).

In the case of `O=C1C(=O)c2c(nc3ccc(Br)cn23)-c2ccccc21`, the growth was -100% (active).

On to `Cc1ccc(C(=O)O)o1`, for which the growth was 95.4% (inactive).

As for `COc1cc(C2=NN(C(C)=O)C(c3cccc(Nc4ccnc5cc(C(F)(F)F)ccc45)c3)C2)cc(OC)c1OC` (stereo not given), the growth was 35.8% (inactive).

Turning to `Cc1ccc(C(=O)/C(=C/c2ccc([N+](=O)[O-])cc2)S(=O)Cc2ccccc2)cc1` (stereo not given), the growth is -83.7% (active).

For `COCCOCCOCc1n(Cc2ccc3ccccc3n2)c2ccccc2[n+]1Cc1ccc2ccccc2n1`, the growth was 67.3% (inactive).

For the compound `CCOC(=O)C1CCN(S(=O)(=O)/N=C2/NC(=O)NC2=C(Cl)Cl)CC1`, the growth is 8.22% (active).

With `Cc1cc(Nc2nc(SCc3ccc(C(=O)Nc4ccc(F)cc4N)cc3)nn3cccc23)n[nH]1`, the growth is 31% (inactive).

As to `COc1cc(NC(=O)COc2cc(C)nc3ccc(OC)cc23)cc(OC)c1`, the growth was 69.8% (inactive).

For `Cc1nnc(/N=C2\NC(=O)/C(=C/c3ccsc3)S2)s1`, the growth is 81.2% (inactive).
